Compounds with a hit are over-represented: about 19% of the library has one in this group of screens.
KB-V1 cytotox – qHTS assay for MDR1-selective chemotherapeutics: Primary screen using the drug-selected MDR subline cells KB-V1. KB-V1 MDR cells viability, CellTiter-Glo, 72 h. Potency, µM (series often up to 46.1 µM), actives largely listed as cytotoxic. 400,000 compounds, 3.4% hits. AID 1347076, 2019; note: nearly all actives have a fitted effect of over 60% in size
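Readout: CellTiter-Glo luminescence, 10 min after addition. Cells: KB-V1 MDR subline, 72 h at 37 degrees C with compound. Analysis: corrected, normalized data fitted to concentration-effect curves.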
TDP1 cell noCPT – qHTS for Inhibitors of human tyrosyl-DNA phosphodiesterase 1 (TDP1): qHTS in cells in absence of CPT | DT40 Tdp1-/- hTDP1 cells, no CPT, ATP luminescence, 48 h | Potency, µM (doses to about 46.2 µM), for inactives: top-dose activity change, negative = growth inhibition, usual class: inhibitors | 420,000 compounds, 15% hits | AID 686978, 2013; note: nearly all actives have a fitted effect of over 55% in size
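No-CPT arm: Tdp1-/-;hTDP1 DT40 cells (400/well) plus compounds, incubated ≥48 hr at 37 °C. Readout CellTiter-Glo luminescence.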
HT1080 IDH1KD tx – qHTS for induction of synthetic lethality in tumor cells producing 2HG: qHTS for the HT-1080-IDH1KD cell line. HT-1080 IDH1 knockdown viability, ATP luminescence, 48 h. Potency, µM (series often up to 46.1 µM), for inactives: at the top dose activity, negative = toxicity, actives largely listed as cytotoxic. 360,000 compounds, 2% hits;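 note: 0% = DMSO wells and -100% = cell-free medium wells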
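After a 2 h attachment period, IDH1KD HT-1080 cells took pin-transferred compound for 48 h at 37 °C; ATP-based luminescence after 10 min room-temperature reagent incubation reported viability.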
KB-3-1 tox – qHTS assay for MDR1-selective chemotherapeutics: Primary screen using the parental adenocarcinoma cell KB-3-1 | KB-3-1 viability, CellTiter-Glo ATP luminescence, 72 h | 400,000 compounds, 1.4% hits | AID 1347075, 2019 | Potency, µM (top dose mostly 46.1 µM), usual class: cytotoxic; note: nearly all actives have a fitted effect of over 60% in size
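Luminescent ATP read-out (CellTiter-Glo) measures survival of drug-naive KB-3-1 cells after 72 h compound exposure at 37 °C. Titration series was screened from lowest to highest concentration, with DMSO vehicle plates as background controls.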
DT40 TDP1 CPT – qHTS for Inhibitors of human tyrosyl-DNA phosphodiesterase 1 (TDP1): qHTS in cells in presence of CPT; chicken DT40 Tdp1-/-;hTDP1 cells + 20 nM CPT, ATP luminescence, 48 h; AID 686979, 2013; Potency, µM (doses to about 46.2 µM), for inactives: at the highest dose activity change, negative = growth inhibition, usual class: inhibitors; 420,000 compounds, 12% hits; note: nearly all actives have a fitted effect of over 55% in size
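Cell growth measured by CellTiter-Glo luminescence after a minimum 48 h, 37 C compound exposure with 20 nM CPT in Tdp1-knockout DT40 cells stably expressing hTDP1, seeded 400/well; qHTS titration format.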
HT1080-NT tox – qHTS for induction of synthetic lethality in tumor cells producing 2HG: qHTS for the HT-1080-NT fibrosarcoma cell line. 360,000 compounds, 1.6% hits. HT-1080-NT fibrosarcoma viability, CellTiter-Glo ATP luminescence, 48 h. Potency, µM (doses to about 46.1 µM), for inactives: at the highest dose activity, negative = less viability, most hits filed as cytotoxic;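 note: NT is the 2HG producing partner of a matched IDH1 knockdown line; 0% = DMSO-treated cells and -100% = media-only wells without cells; nearly all actives have a fitted effect of over 55% in size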
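Read-out is CellTiter-Glo luminescence after 10 minutes at room temperature, following 48 hours' compound treatment of HT-1080-NT cells (750 cells/well, RPMI, 5% FBS, 37 degrees C).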
An asterisk follows results filed as active; i = inactive; ? = inconclusive; . = no result given; [ ] = dose if it differs, or a comment. Calls come from the whole dose curve; as a rule, active = well fitted curve in the direction sought with a large enough effect; inconclusive = small, poorly fitted or top-dose-only effect, or another doubt; inactive = no such curve, though single readings can be large; an effect the other way counts as inactive or inconclusive. Unless noted, % is set by controls: 0 for no effect and ±100 for the full control effect; potency is the fitted concentration of half-maximal effect.

SMILES	KB-V1 cytotox	TDP1 cell noCPT	HT1080 IDH1KD tx	KB-3-1 tox	DT40 TDP1 CPT	HT1080-NT tox
CCc1nc2ccc(C(=O)N(C)C(C)C)cn2c1N(CC)Cc1cccc(Br)c1	i	15µM*	-7%	i	?	-7%
O=c1c2sccc2n(Cc2cc(=O)n3ccccc3n2)c(=O)n1-c1cc(F)ccc1F	.	0%	.	.	-16%	.
COc1ccc(NC(=O)CCCC(=O)NCCc2ccc(OC)c(OC)c2)cc1	i	15%	-3%	i	?	-13%
Cc1cc(N2CCC(C(=O)Nc3ccc(F)cc3)CC2)nc(-c2ccccc2)n1	i	18µM*	?	i	-22%	-11%
Nc1ccc(N2CCN(c3ccc(Cl)c(Cl)c3)CC2)cc1	18µM*	9.2µM*	-6%	21µM*	12µM*	-10%
COc1ccc(N2CCN(S(=O)(=O)c3ccc(F)c(C(=O)Nc4ccccc4Cl)c3)CC2)cc1	i	8.2µM*	.	i	7.3µM*	.
COc1ccc(Nc2nc(-c3cccs3)cs2)c(OC)c1	i	-1%	-4%	i	-16%	-4%
C/C(=N\OCC(=O)NCC(F)(F)F)c1cc2ccccc2o1	i	?	14%	i	?	21%
Nc1nnc(SCC(=O)Nc2ccc(N3CCOCC3)c(Cl)c2)s1	i	12µM*	-1%	i	18µM*	-10%
CCCCC[C@H](C)N1C[C@@H](COCc2ccccc2)Oc2cc(N3CC[C@H](N(C)C)C3)ccc2S1(=O)=O	?	?	-25%	i	?	?
O=C(NNC(=O)c1cccs1)c1ccc(Cl)nc1	i	-12%	15%	i	12%	12%
O=C(c1ccc(Cl)cc1)N1CCC(O)(CSc2ccc(Cl)cc2Cl)CC1	?	?	?	?	16µM*	?
O=C(NC1CCCC1)C1CCN(C(=O)c2cc(Cl)ccc2Cl)CC1	i	3%	-5%	i	5%	11%
O=C1NC[C@H](Cc2ccc(O)cc2)N(CCc2cccc(F)c2)C1=O	i	-17%	-1%	i	-10%	4%
Cc1ncc([N+](=O)[O-])n1CC(=O)Nc1ccc(F)cc1	i	-2%	26%	i	19%	11%
CCOC(=O)c1cc(-c2ccccc2)n(-c2cccc(C(=O)N(C)c3ccc(C)cc3)c2)c1C	?	8.2µM*	.	16µM*	-80%	.
COc1cccc(CN2CCCC(N3CCc4ccccc4C3)C2)c1O (configuration not stated)	i	-25%	0%	i	2%	15%
COc1ccc(CC(=O)N2CCc3cc(OC)c(OC)cc3C2COc2ccc(OC)cc2)cc1 (configuration not stated)	?	16µM*	.	i	?	.
CC1(C(=O)NCc2ccc(Cl)cc2)CCN1C(=O)Cc1cccs1 (configuration not stated)	i	?	0%	i	?	1%
COc1ccc2c(c1)C(SCC(=O)NCCc1ccc(Cl)cc1)CC(C)(C)O2 (configuration not stated)	i	?	-15%	i	16µM*	-6%
CCCCn1c(N)c(N(Cc2ccccc2OC)C(=O)c2ccc([N+](=O)[O-])s2)c(=O)[nH]c1=O	i	18µM*	-10%	?	?	-18%
Cc1ccc(OCCC(=O)OCC(=O)N2CCN(S(=O)(=O)c3ccc(C)cc3C)CC2)cc1	i	?	8%	i	?	3%
Cc1ccccc1-n1c(C)n[nH]c1=S	i	-2%	?	i	-18%	13µM*
CNC(=O)N(O)C1N(/N=C/c2ccccc2OC)C(=S)SC1(C)C (configuration not stated)	i	0%	0%	i	23%	2%
O=C(NC1CCS(=O)(=O)C1)c1cccc(S(=O)(=O)N2CCCC2)c1 (configuration not stated)	i	-19%	9%	i	9%	12%
SMILES	KB-V1 cytotox	TDP1 cell noCPT	HT1080 IDH1KD tx	KB-3-1 tox	DT40 TDP1 CPT	HT1080-NT tox
COc1ccc([C@H]2CC(=O)C=C(c3ccc(C)cc3)C2)cc1OC	i	?	-11%	i	18µM*	4%
Cc1ccc(-c2csc(NC(=O)c3c(C)noc3C)n2)cc1C	?	13µM*	5%	?	18µM*	6%
COc1ccccc1N1CCN(c2nc3ccccc3n3cnnc23)CC1	?	21µM*	.	i	?	.
O=C(NCC1CCC2(CCN(Cc3c[nH]c4ccccc34)CC2)O1)C1CCOCC1 (configuration not stated)	.	-11%	.	.	-8%[9.04 µM]	.
Cc1ccc(NC(=O)Cn2c(=O)n(Cc3ccccc3)c(=O)c3sc4ccccc4c32)cc1	.	5.8µM*	.	.	5.8µM*	.
COc1cc(Nc2ccc(S(=O)(=O)N3CCN(C)CC3)cc2[N+](=O)[O-])cc(OC)c1	i	?	-9%	i	?	-20%
NC(=O)COc1ccc(/C=C2\C(=O)ON=C2c2ccccc2)cc1	?	15µM*	-23%	i	16µM*	0%
Cc1ccc(S(=O)(=O)NC(N)=NCCc2ccc(Cl)cc2)cc1	16µM*	?	-7%	i	?	-9%
O=C1NC(=O)/C(=C/c2ccc(-c3cccc([N+](=O)[O-])c3)o2)S1	?	?	-7%	i	16µM*	-6%
C=CCNC(=O)CSc1nc2ccccc2c(=O)n1CCc1ccc(OC)c(OC)c1	?	?	-1%	i	?	3%
CC1CC(C)(C)NC(=S)N1CC(=O)N1CCN(Cc2ccccc2)CC1 (configuration not stated)	i	5%	1%	i	1%	23%

High-throughput results deposited in PubChem by National Center for Advancing Translational Sciences (NCATS).
